Results filed as inconclusive are left out. Entries that show only a call come without a potency. Values without a mark were called inactive. The source made the active and inactive calls. Calls follow the shape of the full dose curve. Positions of bridges follow the written chain, without caps; N, C: chain ends. Non-standard residues stand in square brackets, D forms with d. Residues, ends and D or L forms follow the SMILES beside them. hArg = N=C(N)NCCCC[C@H](N)C(=O)O; Mpa = O=C(O)CCS
Potency is read from the fitted curve at half-maximal effect.

In the experiment the target is Progesterone receptor (Homo sapiens) (UniProt P06401). Nature of the experiment: qHTS assay to identify small molecule agonists of the progesterone receptor (PR) signaling pathway (AID 1346784). Also: nearly all actives have a fitted effect of over 30% in size. Conditions: PR-UAS-bla HEK293T, beta-lactamase FRET ratio, 16 h; series mostly up to 92.4 µM. From the text: U.S. Tox21 Program National Center for Advancing Translational Sciences [NCATS] NIH Chemical Genomics Center [NCGC] U.S. Environmental Protection Agency [EPA] National Institutes of Environmental Health Sciences [NIEHS] National Toxicology Program [NTP] U.S. Food and Drug Administration [FDA] […] Endocrine disrupting chemicals (EDCs) and their interactions with steroid hormone receptors like PR causes disruption of normal endocrine function. To identify the compounds that activate PR signaling, a PR-UAS-bla GripTite cell line i.e. PR-UAS-bla HEK 293T (Invitrogen, Carlsbad, CA, USA) containing a beta-lactamase reporter gene under the control of an Upstream Activator Sequence (UAS) was used to screen Tox21 10K compound library.
Progesterone receptor (Homo sapiens), sequence (P06401 whole entry, looked up): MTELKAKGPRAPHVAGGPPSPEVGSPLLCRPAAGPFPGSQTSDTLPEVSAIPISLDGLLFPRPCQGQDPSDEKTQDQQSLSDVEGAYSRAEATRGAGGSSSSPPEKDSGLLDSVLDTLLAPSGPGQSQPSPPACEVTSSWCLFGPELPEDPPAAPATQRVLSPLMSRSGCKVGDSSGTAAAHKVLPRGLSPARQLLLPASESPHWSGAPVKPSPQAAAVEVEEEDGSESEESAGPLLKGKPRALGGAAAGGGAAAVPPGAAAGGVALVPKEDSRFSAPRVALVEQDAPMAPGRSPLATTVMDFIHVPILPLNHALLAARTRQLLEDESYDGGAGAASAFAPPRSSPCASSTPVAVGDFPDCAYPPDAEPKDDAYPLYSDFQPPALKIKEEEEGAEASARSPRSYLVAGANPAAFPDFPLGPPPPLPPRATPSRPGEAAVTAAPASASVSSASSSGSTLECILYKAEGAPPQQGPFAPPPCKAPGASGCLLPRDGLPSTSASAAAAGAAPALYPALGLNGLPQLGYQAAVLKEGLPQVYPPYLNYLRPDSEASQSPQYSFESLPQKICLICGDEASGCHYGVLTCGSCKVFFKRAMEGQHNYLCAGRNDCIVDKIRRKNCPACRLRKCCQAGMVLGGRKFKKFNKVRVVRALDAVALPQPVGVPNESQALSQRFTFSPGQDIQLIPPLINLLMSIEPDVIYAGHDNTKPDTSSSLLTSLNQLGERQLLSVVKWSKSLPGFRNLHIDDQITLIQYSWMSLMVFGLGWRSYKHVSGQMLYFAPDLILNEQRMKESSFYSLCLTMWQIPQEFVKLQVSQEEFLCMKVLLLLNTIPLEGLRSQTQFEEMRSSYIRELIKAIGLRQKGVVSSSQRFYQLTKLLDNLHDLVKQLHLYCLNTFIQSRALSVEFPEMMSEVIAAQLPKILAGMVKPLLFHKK
Tox21 Assay Protocol Summary: PR-UAS-bla HEK 293T cells were dispensed at 3,000 cells/5 uL of assay medium containing 2% charcoal stripped FBS per well into black wall/clear-bottom 1536-well plates using a Multidrop Combi (ThermoFisher Scientific, Waltham, MA) dispenser. After the assay plates were incubated at a 37C and 5% CO2 for 6hr, 23 nL of compounds dissolved in DMSO, positive controls or DMSO only was transferred to the assay plate by a Pintool station (Kalypsys, San Diego, CA). The plates were incubated at 37C and 5% CO2 for 16hr. Then 1 uL of LiveBLAzer B/G FRET substrate was added using a BioRAPTR FRD (Flying Reagent Dispenser, Aurora Discovery, San Diego, CA). After the plates were incubated at room temperature for 2 hours, fluorescence intensity was measured by an Envision plate reader (PerkinElmer, Shelton, CT).
Background: In qHTS, concentration-response curves come from the screen itself.
With `O=C(CCCl)NCCc1ccccc1`, the Potency entry is “inactive”.

Consider `C#CCN[C@@H]1CCc2ccccc21`, for which the Potency result was “inactive”.

As for `Cc1ccccc1C(N)=O`, the Potency result is “inactive”.

As to `CCCC(CC)c1ccccc1` (stereo not given), the Potency entry was “inactive”.

For `CC(=O)CC(=O)Nc1ccc(C)cc1C`, the Potency result was “inactive”.

Take `O=C(O)CNC(=O)CNC(=O)CNC(=O)CSC(=O)c1ccccc1`: the Potency entry was “inactive”.

With `CN1C[C@@H]2C[C@H]1CN2c1cc2c(cc1F)c(=O)c(C(=O)O)cn2C1CC1`, the activation is 6.66% [at 19 µM].

On to `CC(=O)OCC(=O)Nc1cc(C#N)cc(NC(=O)COC(C)=O)c1Cl`, for which the Potency result was “inactive”.

For `CC(C)=CCC/C(C)=C/COC=O`, the Potency result is “inactive”.

As to `CCCCSCCCC`, the Potency result was “inactive”.

As for `CC(C)=CCC[C@@](C)(O)[C@H]1CC=C(C)CC1`, the Potency result was “inactive”.

Take `Cc1cc(C)c(C(=O)O)c(C)c1`: the Potency result was “inactive”.

In the case of `CCC(=O)CC`, the Potency entry was “inactive”.

On to `NCC1(Cc2noc(=O)[nH]2)CCCCC1`, for which the Potency result is “inactive”.

For `CCO`, the Potency result is “inactive”.

Take `CN(C)CCCO[C@@H]1[C@H]2OC(C)(C)O[C@H]2O[C@@H]1C(O)CO` (stereo not given in full): the Potency entry was “inactive”.

As for `CC(C)C1OCCN1CCOC(=O)NCCCCCCNC(=O)OCCN1CCOC1C(C)C` (stereo not given), the Potency entry is “inactive”.

With `CC(C)CCOC(=O)c1ccccc1`, the Potency entry was “inactive”.

Regarding `Cc1ccc(C(=O)O)cc1[N+](=O)[O-]`, the Potency entry is “inactive”.

Consider `OCC(O)CN1CCN(c2ccccc2)CC1` (stereo not given), for which the Potency result is “inactive”.

For the compound `c1ccc2c(CC3=NCCN3)cccc2c1`, the Potency result was “inactive”.

`CCCSSCCC`: the Potency entry is “inactive”.

With `O=C(O)CONC(=O)c1ccccc1`, the Potency result is “inactive”.

On to `CC(C)NC(=O)c1ccc(C=O)cc1`, for which the Potency entry is “inactive”.

For the compound `C=CCSSCCC`, the Potency entry was “inactive”.

`C[C@]12CCC(=O)C=C1CC[C@H]1[C@@H]3CC[C@](O)(C(=O)CO)[C@@]3(C)C[C@H](O)[C@@]12F`: the Potency is 1.68 µM (active).

For `CC1=C(C(=O)O)N2C(=O)[C@@H](NC(=O)[C@H](N)c3ccccc3)[C@H]2SC1`, the Potency result was “inactive”.

Take `NCc1ccc(S(N)(=O)=O)cc1`: the Potency result was “inactive”.

As for `CC1(C)O[C@H]2CC(=O)OC[C@]23[C@H]2CC[C@@]4(C)[C@H](c5ccoc5)OC(=O)[C@H]5O[C@]54[C@]2(C)C(=O)C[C@@H]13`, the Potency result is “inactive”.

On to `O=C(O)c1cc2ccccc2nc1C(=O)O`, for which the Potency result is “inactive”.

For `COC(=O)c1cccc(Cl)c1`, the Potency result is “inactive”.

Take `NC(=O)[C@@H]1CSSCCC(=O)N[C@@H](CCCCN=C(N)N)C(=O)NCC(=O)N[C@@H](CC(=O)O)C(=O)N[C@@H](Cc2c[nH]c3ccccc23)C(=O)N2CCC[C@H]2C(=O)N1` ([Mpa][hArg]GDWPC-NH2; disulfide 1-7): the Potency result is “inactive”.

Take `CCOC(=O)CC1(C)OCC(C)O1` (stereo not given): the Potency entry was “inactive”.

On to `Cc1c(NC(=O)c2cccnc2)c(=O)n(-c2ccccc2)n1C`, for which the Potency result was “inactive”.

For the compound `Cn1c(=O)c2[nH]c(Br)nc2n(C)c1=O`, the Potency entry is “inactive”.

As to `CO[Si](CCCn1c(=O)n(CCC[Si](OC)(OC)OC)c(=O)n(CCC[Si](OC)(OC)OC)c1=O)(OC)OC`, the Potency entry is “inactive”.

Take `CCNC(=O)NCc1cccc(Cl)c1`: the Potency result is “inactive”.

In the case of `CCN(CC)CCN`, the Potency entry is “inactive”.

With `OCCN1CCOCC1`, the Potency result was “inactive”.

For `O=C(O)CSCC(=O)NC1CCSC1=O` (stereo not given), the Potency entry is “inactive”.

These data come from PubChem BioAssay (Tox21).
